{"source": "the supplement of paper PMC6555819", "data": [{"test_system": "THRa:RXRa (NR concentration 90 nM, RXRa partner concentration 90 nM)", "assay": "PBM binding z-score (relative to random genomic background probes); higher = stronger binding; sequences stand for … in GC…GCGATTGACAGCGTAGAATGAAGG", "in_short": "(§1)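 Regression normalization was applied to scanned fluorescence from custom Agilent 4×180K protein-binding microarrays. Before scanning, arrays were incubated 1 h with ligand-free nuclear receptor dimers, and binding was detected with antibodies against each partner (one per run). Binding z-scores use the random background probes as reference.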", "values": [{"sequence": "CAAACTAGGTCAAGAGGTCAAAGTACGCTTCCCG", "PBM binding z-score": 4.23}, {"sequence": "AGAATGAGGTTATTAAGATCAGGTAATTGCGGTC", "PBM binding z-score": 2.5}, {"sequence": "TATCCTAGGTCATTGGGCCAGTATAGTACGCATC", "PBM binding z-score": 3.25}, {"sequence": "TCTATTAGATGATTAGGGCAACCGAAACAGCGGA", "PBM binding z-score": 0.35}, {"sequence": "ATCTCTAGGTCAGACTCAGTTCAGTGAAGAACGC", "PBM binding z-score": 2.94}, {"sequence": "CGTCCAAGGTCGGCAGGTCAGTGAAAGCGACGTG", "PBM binding z-score": 2.13}, {"sequence": "TGAATGAGGTTAAAGAGCAGGGAACGTGGCGTCG", "PBM binding z-score": 2.39}, {"sequence": "CCTGGCAGGCCAATCTGGGTCACTCAAGGCTTGA", "PBM binding z-score": 3.8}, {"sequence": "CCTTACGGGTCATTGACAGGTTATAGCATTTGGA", "PBM binding z-score": 2.91}, {"sequence": "AGAATGAGTTTAAGATCAGGGAAACAGAATACAT", "PBM binding z-score": 0.276}, {"sequence": "CCTACTGGGCCATTCAGAGGTAATTGATCATATG", "PBM binding z-score": 0.3}, {"sequence": "TCTGCTAGGTCAGTTGGTCAGCTATCGAGCTGCC", "PBM binding z-score": 1.2}, {"sequence": "CCTACTGGGCTATCAGGTCATTGATATCAACGTT", "PBM binding z-score": 3.1}, {"sequence": "CAAACTGGGTCAAGAGGTCAAAGTCCGCTTCCCG", "PBM binding z-score": 4.14}, {"sequence": "CGTCCACGGTCAGCAGGTCAGTGAAAGCGACGTG", "PBM binding z-score": 1.22}, {"sequence": "TCTTGTAGATCAAATGTTAAGAAAGCCGAAGCCT", "PBM binding z-score": -0.551}, {"sequence": "GCTGCTAGGTCAACTGATGGTCCGCTAAAGCTCG", "PBM binding z-score": 2.73}, {"sequence": "CCGATTGGGGCAGAAAGGTTACCATACCATCCGG", "PBM binding z-score": 0.945}]}, {"test_system": "THRa homodimer (NR concentration 90 nM)", "assay": "PBM binding z-score (relative to random genomic background probes); higher = stronger binding; sequences stand for … in GC…GCGATTGACAGCGTAGAATGAAGG", "in_short": "as §1", "values": [{"sequence": "CGAACTAGGTTAAGGACAGTGAATCTCCGCACGC", "PBM binding z-score": 3.05}, {"sequence": "CATACAGGGTCAGCTAGGCGAGAGTAGGGACGGC", "PBM binding z-score": 1.01}, {"sequence": "ACAGACAGGTGATGTAGGTAACTCAGGCTATCAT", "PBM binding z-score": -0.00745}, {"sequence": "TGAATGAGGTTATAAGATCAGGTAACGTTGCAAA", "PBM binding z-score": 1.06}, {"sequence": "TCTCGGAGGACACGAAAGGTCAGAGCTCGACATC", "PBM binding z-score": 1.08}, {"sequence": "TCTCGGAGGACACGAAGGTCAGAGCATTCCAGAG", "PBM binding z-score": 0.91}, {"sequence": "ATATGTAGGTTAAGGATCATTCAGGTTGGTTCGC", "PBM binding z-score": 0.728}, {"sequence": "CAAACTAGGTCAAGAGGTAAAAGTCCGCTTCCCG", "PBM binding z-score": 1.2}, {"sequence": "TCTCGGCGGACACGAAAGGTCAGAGCTCGACATC", "PBM binding z-score": 0.2}, {"sequence": "AGAACGAGGGCAATGAGTTGATATCACGGGTGGC", "PBM binding z-score": -0.128}, {"sequence": "CCTACTGGGCCATTCAGACGTCATTGATCATATG", "PBM binding z-score": -0.741}, {"sequence": "TTACCAAGGTGAGCTGAGTTCGTTGATCCAACTC", "PBM binding z-score": 0.173}, {"sequence": "TCTTGTAGATCAAAGGTTAAGAACGCCGAAGCCT", "PBM binding z-score": -0.428}, {"sequence": "TCTCGGAGGACACGAAGGTCAGACCTTTCCAGAG", "PBM binding z-score": 1.21}, {"sequence": "ATCTCTAGGGAAAAGTTCAGTGAATCCCGAGGAT", "PBM binding z-score": -0.457}, {"sequence": "CCTAGGAGGACAACAGGAGGTCAGAGCTGCCAGA", "PBM binding z-score": 1.1}, {"sequence": "CCGACTGGGGCCGAAAGGTTACCATACCATCCGG", "PBM binding z-score": -0.247}, {"sequence": "CAAACTAGGTGAAGAGGTCAAAGTCCGCTTCCCG", "PBM binding z-score": 1.42}, {"sequence": "CCGACTGGGGCATAAGGTCACCATAAGCCAGCCC", "PBM binding z-score": 4.71}, {"sequence": "CCTGGTTGGTCAAGGTCACACACGCTATAGGTAC", "PBM binding z-score": 4.54}, {"sequence": "AATACAGGGTCACTAGGCCAGGGTAGGTACGAAT", "PBM binding z-score": 1.34}, {"sequence": "GCTGCTAGGTCAGGTTGGTCAGCGAACGGGTACG", "PBM binding z-score": 0.422}, {"sequence": "CAAACTAGGTCAAGAGGTCAAAGTACGCTTCCCG", "PBM binding z-score": 2.61}, {"sequence": "AGAATGAGGTTATTAAGATCAGGTAATTGCGGTC", "PBM binding z-score": 1.2}, {"sequence": "TATCCTAGGTCATTGGGCCAGTATAGTACGCATC", "PBM binding z-score": 1.52}, {"sequence": "TCTATTAGATGATTAGGGCAACCGAAACAGCGGA", "PBM binding z-score": -0.055}, {"sequence": "ATCTCTAGGTCAGACTCAGTTCAGTGAAGAACGC", "PBM binding z-score": 2.03}, {"sequence": "CGTCCAAGGTCGGCAGGTCAGTGAAAGCGACGTG", "PBM binding z-score": 0.0758}, {"sequence": "TGAATGAGGTTAAAGAGCAGGGAACGTGGCGTCG", "PBM binding z-score": 0.467}, {"sequence": "CCTGGCAGGCCAATCTGGGTCACTCAAGGCTTGA", "PBM binding z-score": 0.481}, {"sequence": "CCTTACGGGTCATTGACAGGTTATAGCATTTGGA", "PBM binding z-score": 0.494}, {"sequence": "AGAATGAGTTTAAGATCAGGGAAACAGAATACAT", "PBM binding z-score": -0.184}, {"sequence": "CCTACTGGGCCATTCAGAGGTAATTGATCATATG", "PBM binding z-score": -0.433}, {"sequence": "TCTGCTAGGTCAGTTGGTCAGCTATCGAGCTGCC", "PBM binding z-score": 0.162}, {"sequence": "CCTACTGGGCTATCAGGTCATTGATATCAACGTT", "PBM binding z-score": 2.44}, {"sequence": "CAAACTGGGTCAAGAGGTCAAAGTCCGCTTCCCG", "PBM binding z-score": 2.13}, {"sequence": "CGTCCACGGTCAGCAGGTCAGTGAAAGCGACGTG", "PBM binding z-score": -0.0318}, {"sequence": "TCTTGTAGATCAAATGTTAAGAAAGCCGAAGCCT", "PBM binding z-score": -0.39}, {"sequence": "GCTGCTAGGTCAACTGATGGTCCGCTAAAGCTCG", "PBM binding z-score": 1.26}, {"sequence": "CCGATTGGGGCAGAAAGGTTACCATACCATCCGG", "PBM binding z-score": -0.567}]}]}
